Reference: PubChem BioAssay AID493035 (The Scripps Research Institute Molecular Screening Center, 2011)
The whole screen tested about 2,000 compounds, of which about 45 (2%) were called active. The full list was thinned out, with actives kept by preference. Values without a mark were called inactive.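 Rule for the calls: active = inhibition above the mean of all tested compounds plus 3 SD (cut at about 49% in these data); inactive = the rest.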

Target: Perilipin-5 (Homo sapiens) + 1-acylglycerol-3-phosphate O-acyltransferase ABHD5 (Homo sapiens) (UniProt Q00G26+Q8WTS1)
Sequence (Q00G26 whole entry, looked up): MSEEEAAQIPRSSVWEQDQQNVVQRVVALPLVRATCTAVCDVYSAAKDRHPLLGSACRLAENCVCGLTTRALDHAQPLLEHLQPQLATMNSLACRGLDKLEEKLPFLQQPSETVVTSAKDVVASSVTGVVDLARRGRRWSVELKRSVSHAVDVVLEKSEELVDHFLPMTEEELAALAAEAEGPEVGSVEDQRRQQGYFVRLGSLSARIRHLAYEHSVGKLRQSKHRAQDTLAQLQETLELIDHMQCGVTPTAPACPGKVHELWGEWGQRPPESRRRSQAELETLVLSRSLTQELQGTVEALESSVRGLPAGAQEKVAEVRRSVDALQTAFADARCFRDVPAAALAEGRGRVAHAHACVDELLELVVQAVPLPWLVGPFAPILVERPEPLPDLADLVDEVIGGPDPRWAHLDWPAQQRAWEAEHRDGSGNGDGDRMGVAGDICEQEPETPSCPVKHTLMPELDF
Sequence (Q8WTS1 whole entry, looked up): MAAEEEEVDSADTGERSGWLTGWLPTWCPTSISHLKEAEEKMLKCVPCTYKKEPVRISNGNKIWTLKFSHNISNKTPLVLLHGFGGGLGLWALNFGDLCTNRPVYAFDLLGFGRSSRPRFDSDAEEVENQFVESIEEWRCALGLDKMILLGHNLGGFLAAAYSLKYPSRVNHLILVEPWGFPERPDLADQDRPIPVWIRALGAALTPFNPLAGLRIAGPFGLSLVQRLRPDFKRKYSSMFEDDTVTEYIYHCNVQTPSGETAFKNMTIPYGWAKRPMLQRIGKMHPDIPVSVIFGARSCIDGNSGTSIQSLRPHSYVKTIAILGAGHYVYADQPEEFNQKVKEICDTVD
Test: blockers of ABHD5 binding to perilipin-5 – cell lysate, split luciferase complementation, luminescence, NIH validation set, pilot screen (AID 493035);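 for inhibition: 0% = DMSO only wells while the 100% control is not stated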
Details: split G. princeps luciferase complementation, lysates, 4 h; at 7.9 µM, stronger effect = higher value

SMILES | inhibition
O=C1C2C3C=CC(C4CC34)C2C(=O)N1/N=C/c1ccc(-c2ccc([N+](=O)[O-])cc2)o1 (stereo not drawn) | -2%
COc1ccc(/C=C2\CCc3ccccc3C2=O)c(OC)c1OC | -7.62%
COc1ccc(-c2nc(NC(C)=O)sc2-c2ccc(OC)cc2)cc1 | 2.96%
COc1ccc(-c2nnc(-c3cc4c(ccc5ccccc54)oc3=O)o2)cc1 | 5.2%
COc1ccc(C2C(=O)c3ccccc3C2=O)cc1 | -1.24%
Cc1ccc(-c2nnc(-c3ccc4c(c3)OCO4)o2)cc1 | -9.18%
COc1ccc(NC(=O)CC2C(=O)N(C)C(=S)N2Cc2ccncc2)cc1 (stereo not drawn) | -3.37%
CCOC(=O)C(=Cc1ccccc1OC)C(=O)OCC | 47.9% (active)
COc1ccccc1/C=C/C(=O)OCCN1CCOCC1 | -8.59%
CCN1/C(=C/C=C/C=C/c2sc3ccccc3[n+]2CC)Sc2ccccc21 | 70.5% (active)
COc1ccccc1C(CCN(Cc1ccccc1)C(C)=O)c1ccco1 (stereo not drawn) | 7.01%
CC(C)N1C(=O)/C(=C\c2nc3ccccc3c(=O)[nH]2)c2ccccc21 | 64.9% (active)
NC(N)=N/N=C/c1ccc(OS(=O)(=O)c2ccccc2)cc1 | -1.57%
Cc1oc2c(C)c3oc(=O)c4c(c3cc2c1C)CCCC4 | 1.69%
Cc1cc(=O)c2c(O)c(O)ccc2o1 | -3.3%
O=C1CCCN1C(=O)CCC(=O)N1CCCC1=O | 4.49%
CCOC(=O)C(Cc1cc(C(C)=O)ccc1OC(C)C)C(=O)OCC | -3.49%
CCCOc1ccc(-c2cc(C(=O)NCC3CCCO3)c3ccccc3n2)cc1 (stereo not drawn) | -0.81%
O=C(O)C1CCN(C(=O)COc2ccc3c4c(c(=O)oc3c2)CCC4)CC1 | -5.81%
N/C(=N\OC(=O)/C=C/c1ccccc1)c1ccc(Br)cc1 | -11.8%
O=c1c(-c2ccc3c(c2)OCCO3)coc2cc(OC3OC(CO)C(O)C(O)C3O)ccc12 (stereo not drawn) | -6.25%
CCc1ccc(/C=C2\Oc3cc(OC(=O)N4CCOCC4)ccc3C2=O)cc1 | 17.7%
O=C1c2ccccc2C2(c3ccccc3)NCCN12 (stereo not drawn) | 0.12%
C=CCn1c(SCC(=O)NC2CCCCC2)nc2ccccc2c1=O | -1.42%
COc1ccc(-c2c3c(=O)n(C)c(=O)n(C)c3cn2C2CCCCC2)cc1 | 7.04%

SMILES | inhibition
O=C(O)CCCCCCNC(=O)c1cncc(O)c1 | -6.1%
CC12COC3(C(=O)Nc4ccc(F)cc4)CC1CCC32C (stereo not drawn) | -5.49%
C=CCC1(O)C(=O)N2C(=C1C(=O)N1CCOCC1)c1ccccc1CC2(C)C (stereo not drawn) | 0.31%
COCCOC(=O)C1=C(N)OC2=C(C(=O)CCC2)C1c1cccnc1 (stereo not drawn) | 0.01%
COc1ccc(C2=C(CN(C)C)C(c3ccccc3)c3ccccc3O2)cc1 (stereo not drawn) | 1.13%
C/C(=N\NC(=O)C1(C)CC1(Br)Br)c1ccc([N+](=O)[O-])cc1 (stereo not drawn) | -8.2%
COc1ccc(C(=O)Oc2ccc3c(C)cc(=O)oc3c2C(C)=O)cc1 | 2.94%
CC(C)[C@H](NC(=O)[C@@H]1CSCN1C(=O)OC(C)(C)C)C(=O)NCC1CCC(C(=O)O)CC1 (stereo partly drawn) | -18.6%
COc1ccccc1C(O)c1nccn1C (stereo not drawn) | -0.96%
Cc1ccc2c(c1)C(O)(CC(=O)/C=C/C=C/c1ccccc1)C(=O)N2 (stereo not drawn) | 24.3%
O=C(Nc1ccc(Oc2c(F)c(F)c(F)c(F)c2F)cc1)OC1CCN2Cc3ccccc3N=C12 (stereo not drawn) | 69.3% (active)
COc1ccc(CCn2c(C)nc3c(c(=O)c4ccccc4n3C)c2=O)cc1 | 11%
COc1ccccc1C(=O)Nc1cc2cc(Br)ccc2oc1=O | -7.35%
O=C(Nc1ncc2c(n1)CC(c1ccco1)CC2=O)c1ccco1 (stereo not drawn) | 0.31%
COc1ccc(OC(C)C(=O)Nc2ccccc2F)cc1 (stereo not drawn) | 2.02%
CCSC(SCC)[C@H](O)[C@@H](O)[C@H](O)[C@H](O)CO | -2.61%
COc1ccc2cc[nH]c2c1 | 5.24%
CS(=O)(=O)Oc1ccc2c(c1)O/C(=C\C=C\c1ccccc1)C2=O | 53.5% (active)
O=C(/C=C/c1ccc(Cl)cc1)NCCc1ccccc1 | 1.1%
CC(CN1c2ccccc2Sc2ccccc21)N(C)C (stereo not drawn) | -12.2%
COC(=O)C1=C(C)NC(C)=C(C(=O)OC)C1c1ccccc1[N+](=O)[O-] | active
COc1ccc(C(=O)COc2ccc(F)cc2)c(O)c1 | -6.5%
COc1ccc([C@H]2[C@H](C(=O)OC(C)(C)C)N3N=Cc4ccccc4C3C23C(=O)c2ccccc2C3=O)cc1OC (stereo partly drawn) | 0.07%
c1cc(-c2ccncc2)ccn1 | -3.86%
COC(=O)C1=C(C)N(Cc2ccco2)C(=O)/C1=C\c1ccc([N+](=O)[O-])cc1 | 84.5% (active)

SMILES | inhibition
COc1cc2c3c(c1)C(C)CC(C)(C)N3C(=O)C2=O (stereo not drawn) | 3.84%
COc1ccc(CNCCC(c2ccc(F)cc2)c2ccc(OC(C)C)cc2)cc1OC (stereo not drawn) | -5.38%
Cc1ccc(C(=O)O)cc1NC(=O)c1cccs1 | -5.26%
CC(C)Cc1cc(C(=O)N2CCC(N3CCC(C(=O)N4CCCC4)CC3)CC2)n[nH]1 | -3.07%
COc1ccc(/C=C2\CC/C(=C\c3ccc(OC)c(OC)c3)C2=O)cc1OC | 72.8% (active)
O=C(/C=C/c1ccccc1)/C=C/c1ccccc1 | 92.3% (active)
COC(=O)C1=C(C)NC(C)=C([N+](=O)[O-])C1c1ccccc1C(F)(F)F (stereo not drawn) | -2.75%
COc1ccc(NC(=O)C2CSC3c4ccccc4C(=O)N23)cc1 (stereo not drawn) | 4.85%
CCOc1ccc(CC2c3cc(OCC)c(OCC)cc3CCN2C(=O)CN2CCN(C)CC2)cc1OCC (stereo not drawn) | -0.88%
CC(=O)N[C@@H](CS)C(=O)O | -2.08%
CC/C(=C1/C(=O)CC(C)(C)C(C(=O)OC)C1=O)N1CCCC1 (stereo not drawn) | 6.45%
CCS(=O)(=O)Nc1cc(OC)c(OC)cc1Cc1nccc2cc(OC)c(OC)cc12 | -5.76%
COc1cc(/C=C/C(=O)CC(=O)/C=C/c2ccc(O)c(OC)c2)ccc1O | 47.6%
O=C(/C=C/c1ccccc1)c1ccccc1 | 69.7% (active)
O=C(/C=C/c1ccc2c(c1)OCO2)NCc1ccc(F)cc1 | 1.71%
O=C(CN1CC[n+]2c(-c3cccs3)csc21)c1ccc(Br)cc1 | 51.8% (active)
CCOc1cc2c(cc1OCC)C(c1ccccc1)N(c1ccc(C(=O)O)cc1)C(=O)C2 (stereo not drawn) | 5.15%
COc1ccccc1-c1c(C(F)(F)F)oc2cc(OC(=O)c3ccc([N+](=O)[O-])cc3)ccc2c1=O | 29.5%
CCOC(=O)C(=O)N1CCN(c2ccccc2OC)CC1 | -5.55%
COc1ccc(C(=O)Nc2ccccc2C(=O)NC(Cc2c[nH]c3ccccc23)C(=O)O)cc1 (stereo not drawn) | 1.79%
O=C1CCCCCN1Cc1ccccc1 | 9.82%
CCCCC/C=C\C[C@H](O)/C=C/c1cccc(C[C@H](O)CCCCO)n1 | 62.8% (active)
Cc1ccc2[nH]c3c(=O)n(CCCN4CCN(C)CC4)cnc3c2c1 | -5.12%
CC12CCC(C(=O)N3CCCCC3)([C@H](Br)C1=O)C2(C)C (stereo partly drawn) | -4.77%
Nc1ccc(-c2nc3ncccc3o2)c(Cl)c1 | -10.8%

SMILES | inhibition
Cc1ccc(S(=O)(=O)Nc2ccc(S(=O)(=O)Nc3cc(C)nc(C)n3)cc2)cc1 | 4.03%
CSCCC(NC(C)=O)C(=O)Oc1ccc2c3c(c(=O)oc2c1)CCCC3 (stereo not drawn) | 1.97%
Nc1cc(-c2ccncc2)c[nH]c1=O | 75.3% (active)
COc1ccc(/C=C/C(=O)c2cc3cccc(OC)c3oc2=O)cc1 | 69.5% (active)
COc1ccc(/C=C/C(=O)Nc2ccccc2C(=O)O)cc1OC | -12.4%
CC12CCC(C(=O)N3CCc4ccccc43)(CC1=O)C2(C)C (stereo not drawn) | -4.02%
CCNC(=O)C12CCC(C)(C(=O)O1)C2(C)C (stereo not drawn) | -5.33%
O=C(CCCCCCCC(=O)c1ccccc1)c1ccccc1 | -4.5%
CCCC(CCC)C(=O)OC1C[C@H]2CC[C@@H](C1)[N+]2(C)C (stereo partly drawn) | -9.28%
COc1ccc(C(=O)Nc2nc3ccccc3c(=O)[nH]2)cc1 | 0.27%
Nc1cccc(C(=O)O)c1 | -4.68%
CC(=O)OCC1OC(n2ccc(=O)[nH]c2=O)C(O)C1O (stereo not drawn) | -2.69%
COc1ccc(/C=C\C(=O)c2c(O)ccc3c(C)cc(=O)oc23)cc1OC | 59.1% (active)
c1coc(-c2nnc3n2C2(CCCC2)Cc2ccccc2-3)c1 | -2.54%
CC(=O)OC(CC(=O)O)C[N+](C)(C)C (stereo not drawn) | -14.8%
COc1cc(C(=O)Nc2cccc(-c3nnc(-c4ccco4)o3)c2)ccc1OC(C)=O | -3.44%
COc1ccc(O)c(C(=O)/C=C/c2cc3ccccc3o2)c1 | 73.2% (active)
CC(C)=CCC(C)(C)/C=N/NC(N)=O | -11.2%
CCOC(=O)C1=C(C)NC(C)=C(C(=O)OC)C1c1cccc([N+](=O)[O-])c1 (stereo not drawn) | 3.99%
COc1ccccc1CCn1cnc2c3cc(C)ccc3n(C)c2c1=O | 12.2%
CN(C)CCCN1c2ccccc2Sc2ccccc21 | -13%
COc1ccc(C(=O)/C=C/c2ccc(OC(=O)c3cc(OC)c(OC)c(OC)c3)cc2)cc1 | 40.8%
CCCCc1oc2ccccc2c1C(=O)c1cc(I)c(OCCN(CC)CC)c(I)c1 | -3.91%
